Test results: PubChem BioAssay AID1345085 (National Center for Advancing Translational Sciences (NCATS), 2018)
Inconclusive results are not listed. A number with no mark means an inactive call. Calls of active or inactive are those of the source. Calls follow the shape of the dose curve; as a rule, active = well fitted cell-killing curve with a large enough effect; inconclusive = small, poorly fitted or top-dose-only effect, or effect the other way; inactive = no such curve, though single readings can be large or run the other way.

Test system: Hek293T
Assay: Confirmatory qHTS for gynecologic anti-cancer compounds from libraries of approved drugs and bioactive compounds; also: nearly all actives have a fitted effect of over 55% in size
Conditions: gynecologic cancer cell panel viability, ATPlite luminescence, 48 h; series mostly up to 57.6 µM; activity change, negative = viability loss: at the top concentration
Outline: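 ATPlite luminescence read-out of cell viability; IC50 from 11-point 1:3 titrations, 57.5 uM to 0.977 nM, 48 h compound exposure at 37 C, 5% CO2. Cells seeded at 1,000/well 16 h before dosing.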
% is scaled to controls: 0 for no effect and ±100 for the full control effect; potency is read from the fitted curve at half-maximal effect.

**Q.** With `CN(C)C(CCOc1cccc2ccccc12)c1ccccc1` (centres undefined) as the compound, how does the “activity change, negative = viability loss” value read?
**A.** Its value is -10.6%.

**Q.** `CCCCc1oc2ccc(NS(C)(=O)=O)cc2c1C(=O)c1ccc(OCCCN(CCCC)CCCC)cc1` was tested. Which Potency did it give?
**A.** Its Potency is 27.3 µM (active).

**Q.** Which Potency does the source give for `COc1cccc2c1C(=O)c1c(O)c3c(c(O)c1C2=O)C[C@@](O)(C(=O)CO)C[C@@H]3O[C@H]1C[C@H](N)[C@H](O)[C@H](C)O1` here?
**A.** The Potency was 3.85 µM (active).

**Q.** With `COc1cc2c(NC3CCN(C(C)C)CC3)nc(C3CCCCC3)nc2cc1OCCCN1CCCC1` as the compound, how does the Potency read?
**A.** Its Potency is 9.68 µM (active).

**Q.** How did the Potency turn out when `CC[C@H](CC#N)OC(=O)N[C@@H](C)c1cccc(NC(=O)Nc2ccc(-c3cnco3)c(OC)c2)c1` was run?
**A.** Its Potency is 0.0769 µM (active).

**Q.** How did the Potency turn out when `COc1cccc2c1C(=O)c1c(O)c3c(c(O)c1C2=O)C[C@@](O)(C(=O)CO)C[C@@H]3O[C@H]1C[C@H](N)[C@H](O[C@@H]2CCCCO2)[C@H](C)O1` was run?
**A.** The Potency was 10.9 µM (active).

**Q.** Which “activity change, negative = viability loss” value does the source give for `CC(C)Oc1ccc(C(=O)NC(CNC(=O)CN(C)C)Cc2ccc(-c3cn4cccc(C(C)O)c4n3)cc2)cc1Cl` (centres undefined) here?
**A.** Its value is -16.2%.

**Q.** For `Nc1nccc(Oc2ccc(NC(=O)c3c[nH]cc(-c4ccc(F)cc4)c3=O)cc2F)c1Cl`, which Potency is on record?
**A.** The Potency was 13.7 µM (active).

**Q.** For `CO[C@@]12[C@H](COC(N)=O)C3=C(C(=O)C(C)=C(N)C3=O)N1C[C@@H]1N[C@@H]12`, which “activity change, negative = viability loss” value is on record?
**A.** The value was -2.77%.

**Q.** `CN1CCN(Cc2ccc(NC(=O)Nc3ccc(Oc4cc(NC(=O)C5CC5)ncn4)cc3)cc2C(F)(F)F)CC1` was tested. Which Potency did it give?
**A.** The Potency was 7.69 µM (active).

**Q.** Which “activity change, negative = viability loss” value does the source give for `Cc1cc(Nc2nc(N[C@@H](C)c3ccc(F)cc3)c(C#N)cc2F)n[nH]1` here?
**A.** Its value is -34.8%.

**Q.** How did the Potency turn out when `CC[C@@]1(O)C(=O)OCc2c1cc1n(c2=O)Cc2cc3cc(O)ccc3nc2-1` was run?
**A.** Its Potency is 0.385 µM (active).

**Q.** How did the Potency turn out when `CC(C)(C)C(=O)OCOP(=O)(COCCn1cnc2c(N)ncnc21)OCOC(=O)C(C)(C)C` was run?
**A.** The Potency was 3.43 µM (active).

**Q.** How did the “activity change, negative = viability loss” value turn out when `CCc1cccc(CC)c1NC(=O)N1Cc2[nH]nc(NC(=O)c3ccc(N4CCN(C)CC4)cc3)c2C1` was run?
**A.** The value was -17.5%.

**Q.** For `COc1cc(N2CCC(N3CCN(C)CC3)CC2)ccc1Nc1ncc(Cl)c(Nc2ccccc2S(=O)(=O)C(C)C)n1`, which Potency is on record?
**A.** Its Potency is 21.7 µM (active).

**Q.** With `Cn1cc(-c2[nH]c3cc(NC(=O)[C@H](N)C4CCCCC4)cc4c3c2C=NNC4=O)cn1` as the compound, how does the Potency read?
**A.** Its Potency is 0.432 µM (active).

**Q.** Which Potency does the source give for `CCN(CC)CCOc1ccc(/C(=C(\Cl)c2ccccc2)c2ccccc2)cc1` here?
**A.** Its Potency is 126 µM (active).

**Q.** For `CN(NC(=O)CC(=O)NN(C)C(=S)c1ccccc1)C(=S)c1ccccc1`, which Potency is on record?
**A.** The Potency was 0.0611 µM (active).

**Q.** Which Potency does the source give for `COc1ccc(-c2nc3ccc(C4=NNC(=O)CC4C)cc3[nH]2)cc1` (centres undefined) here?
**A.** The Potency was 2.17 µM (active).

**Q.** Which “activity change, negative = viability loss” value does the source give for `CS(=O)(=O)c1ccc(C(=O)Nc2ccc(Cl)c(-c3ccccn3)c2)c(Cl)c1` here?
**A.** The value was -34.4%.

**Q.** For `C1CCC(C(CC2CCCCN2)C2CCCCC2)CC1` (centres undefined), which Potency is on record?
**A.** The Potency was 27.3 µM (active).

**Q.** With `CCc1c2c(nc3ccc(O)cc13)-c1cc3c(c(=O)n1C2)COC(=O)[C@]3(O)CC` as the compound, how does the Potency read?
**A.** Its Potency is 0.611 µM (active).

**Q.** How did the Potency turn out when `Cc1ccc(C(=O)Nc2ccc(CN3CCN(C)CC3)c(C(F)(F)F)c2)cc1C#Cc1cnc2cccnn12` was run?
**A.** The Potency was 17.2 µM (active).

**Q.** `Cc1cc(C2CCCCC2)n(O)c(=O)c1` was tested. Which Potency did it give?
**A.** The Potency was 11.1 µM (active).

**Q.** `Cc1c(C)n(Cc2ccc(-c3ccccc3C(=O)O)cc2)c2ccc(C(=O)N[C@@H](C)c3ccc([N+](=O)[O-])cc3)cc12` was tested. Which “activity change, negative = viability loss” value did it give?
**A.** The value was -31.7%.

**Q.** Which Potency does the source give for `COc1cc2c(Oc3ccc(-c4cnc(Nc5ccc(F)cc5)n(C)c4=O)cc3F)ccnc2cc1OCCCN1CCOCC1` here?
**A.** Its Potency is 15.3 µM (active).

**Q.** Which “activity change, negative = viability loss” value does the source give for `CCN1CCN(Cc2ccc(Nc3ncc(F)c(-c4cc(F)c5nc(C)n(C(C)C)c5c4)n3)nc2)CC1` here?
**A.** Its value is -21.2%.

**Q.** Which Potency does the source give for `Cc1ccc(C(=O)Nc2cccc(C(F)(F)F)c2)cc1-c1ccc2nc(NCCN3CCOCC3)ncc2c1` here?
**A.** Its Potency is 19.3 µM (active).

**Q.** For `Cc1cnc(Nc2ccc(CN3CCOCC3)cc2)nc1Nc1cccc(S(=O)(=O)NC(C)(C)C)c1`, which Potency is on record?
**A.** Its Potency is 17.2 µM (active).

**Q.** Which “activity change, negative = viability loss” value does the source give for `COc1cc2nccc(Oc3ccc(NC(=O)Nc4cc(C)on4)c(Cl)c3)c2cc1OC` here?
**A.** The value was -9.87%.

**Q.** For `COc1ccc2c(c1OC)C(=O)O[C@@H]2[C@H]1c2c(cc3c(c2OC)OCO3)CCN1C`, which “activity change, negative = viability loss” value is on record?
**A.** Its value is 4.29%.

**Q.** Which Potency does the source give for `CC(C)C[C@H](NC(=O)[C@@H](NC(=O)c1cccc(-c2ccccc2)n1)[C@@H](C)O)B(O)O` here?
**A.** Its Potency is 0.193 µM (active).

**Q.** How did the “activity change, negative = viability loss” value turn out when `CN(C)/N=N/c1nc[nH]c1C(N)=O` was run?
**A.** Its value is 9.55%.

**Q.** How did the “activity change, negative = viability loss” value turn out when `O=c1c(-c2ccc(O)cc2)coc2cc(O)cc(O)c12` was run?
**A.** The value was 10.9%.
